SUMO Mot1 rescue: SUMOylation pathway inhibition by Mot1-301 growth rescue | growth rescue, % at 18.8 µM | 320,000 compounds, 1% hits | AID 2716 | S. cerevisiae Mot1-301 growth rescue, ATP luminescence, 38.5C; percent above DMSO median, 100 means doubled;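 active = every valid replicate shows activation above 250% relative to neutral control wells; inactive = the rest, any valid replicate at or below 250%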;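 note: OY570 slx delta 5 strain wells were the positive control but not used for scaling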
AI-2 QS modul: Vibrio harveyi AI-2 quorum sensing modulation | Vibrio harveyi JMH597 AI-2 luminescence/OD600 ratio, 9 h; active compounds read low; strain lacks LuxN and CqsS sensors; 0 = neutral-control median | activity change, % at 7.5 µM | 300,000 compounds, 0.4% hits; in the data active = activity change below about -75%, passing the limit was not always enough;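 note: luminescence divided by OD600 gain over 9 h not by final OD600 alone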
HIF activator: HIF pathway transcriptional activation. U2OS HRE-luciferase reporter, luminescence; normalized: DMSO 0%, desferrioxamine 100%. activation, % at 7.5 µM (by protocol). 300,000 compounds, 0.32% hits;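 active = mean activation of at least 10% of the iron chelator positive control signal, with at least half of replicates also reaching 10%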
ALR H2O2 inh: inhibitors of human sulfhydryl oxidase ALR; purified ALR, DTT oxidation, H2O2 HRP-luminol luminescence; inhibition, % (no concentration beside the values); 290,000 compounds, 3.8% hits; AID 485317;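 active = mean replicate inhibition above about 79%, with every replicate also reaching it, limit read from the data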
Target sequence (P55789 whole entry, looked up): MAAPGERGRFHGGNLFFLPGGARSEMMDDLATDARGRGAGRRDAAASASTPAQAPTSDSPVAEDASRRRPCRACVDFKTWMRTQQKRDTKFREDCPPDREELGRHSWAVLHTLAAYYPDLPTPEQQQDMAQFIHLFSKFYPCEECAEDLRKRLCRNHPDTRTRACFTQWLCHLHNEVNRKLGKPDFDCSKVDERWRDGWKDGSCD
Yeast Mot1 SUMO: inhibits SUMO pathway, affecting Mot1-301 yeast growth | shares compounds with SUMO Mot1 rescue | S. cerevisiae Mot1-301 galactose growth, ATP luminescence, 24 h; -100 = growth of slx-deleted rescue strain | growth activity, percent, % at 42 µM | 2,300 tested, under 10 active | AID 493004;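 active = Signal drops as the depositor expects, and the fitted half-maximal dose is no more than ten times the top valid tested dose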;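 note: more negative values mean stronger growth rescue toward the control strain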
* marks the source's active call; other numbers are inactive results; [ ] = another dose, or the depositor's remark. This is a sample that favours compounds with a hit; in the whole collection about 4.8% have one here.

`COC(=O)c1cccc(N2CCCC2=O)c1` gave SUMO Mot1 rescue -26.6, AI-2 QS modul -6.0 and HIF activator -0.1.
Screening CCOC(=O)C(CN1CCCC1)c1ccccc1 (configuration not stated) returned SUMO Mot1 rescue -3.1, AI-2 QS modul 30.9, HIF activator 0.3 and ALR H2O2 inh 0.1.
Screening O=C(N/N=C/c1cc([N+](=O)[O-])ccc1Cl)c1cc(-c2ccccc2)nc2ccccc12 returned SUMO Mot1 rescue 114.8, AI-2 QS modul 4.2, HIF activator 0.4 and ALR H2O2 inh -3.4.
For COc1ccccc1-n1nnnc1SCC(=O)Nc1ccc(C)c(N)c1 the results were SUMO Mot1 rescue 455.5*, AI-2 QS modul 18.6, HIF activator -10.0, ALR H2O2 inh 2.3 and Yeast Mot1 SUMO 0.3.
For CCOC(=O)C1=C(C)NC2=C(C(=O)CC(C)(C)C2)C1c1ccc(O)c(OCC)c1 (configuration not stated) the results were SUMO Mot1 rescue -11.6, AI-2 QS modul 23.0 and ALR H2O2 inh 0.0.
For Cc1ccc(OCCC(=O)OCC(=O)Nc2c(C)nn(-c3ccccc3)c2C)cc1 the results were SUMO Mot1 rescue -1.1, AI-2 QS modul 21.8 and HIF activator -0.1.
Cc1cccc(NS(=O)(=O)c2ccc3[nH]c(=O)cc(C(=O)O)c3c2)c1 was read as SUMO Mot1 rescue 543.6*, AI-2 QS modul 13.9, HIF activator 0.1, ALR H2O2 inh -8.4 and Yeast Mot1 SUMO 1.0[21 µM].
`CC(=O)Nc1cc(NC(C)=O)cc(C(=O)N2CCCC3CCCCC32)c1` (configuration not stated) gave SUMO Mot1 rescue -1.7, AI-2 QS modul 32.7, HIF activator 0.0 and ALR H2O2 inh -3.8.
`COc1ccc(-n2nc(C(=O)NCC(=O)N3CCCC3)c3ccccc3c2=O)c(OC)c1` gave SUMO Mot1 rescue active, AI-2 QS modul 1.4, HIF activator 0.0, ALR H2O2 inh -4.4 and Yeast Mot1 SUMO 1.3.
For Cc1ccc(SCCNC(=O)CN2C(=O)c3ccccc3S2(=O)=O)cc1 the results were SUMO Mot1 rescue 397.8*, AI-2 QS modul -43.6, HIF activator -3.2, ALR H2O2 inh -2.2 and Yeast Mot1 SUMO -0.2.
For O=C(COC(=O)c1cc(Cl)nc(Cl)c1)NCc1ccc2c(c1)OCO2 the results were SUMO Mot1 rescue -1.5 and ALR H2O2 inh -0.5.
Screening CCC(COC)NC(=O)c1ccc(OC)c(OC2CCN(C(C)=O)CC2)c1 (configuration not stated) returned SUMO Mot1 rescue -0.5, AI-2 QS modul 17.3 and HIF activator -2.0.
O=C(O)c1ccc(Cl)c(NCc2cccs2)c1 was read as SUMO Mot1 rescue 560.0*, AI-2 QS modul 36.5, HIF activator -1.2, ALR H2O2 inh -2.5 and Yeast Mot1 SUMO -0.1.
Screening CC(C)C1OC2(C)OC(=N)C1(C#N)C(C#N)(C#N)C2c1ccccc1 (configuration not stated) returned SUMO Mot1 rescue 414.1*, AI-2 QS modul 53.3, HIF activator -0.6, ALR H2O2 inh -17.0 and Yeast Mot1 SUMO 0.9.
Cc1cc(C)nc(Nc2n[nH]c(-c3ccc(C(C)(C)C)cc3)n2)n1 was read as SUMO Mot1 rescue -2.0, AI-2 QS modul 33.3, HIF activator 0.4 and ALR H2O2 inh -15.2.
Screening Cc1ccc(CNC(=O)c2ccc(N3CCC4(CC3)CC(c3cccc(Br)c3)=NO4)c(NC(=O)c3cccc(C)c3)c2)cc1 returned SUMO Mot1 rescue -7.7 and ALR H2O2 inh -2.6.
`O=C(Nc1ccc2c(c1)CCCN2C(=O)c1cccs1)c1cccc(F)c1` gave SUMO Mot1 rescue 566.0*, AI-2 QS modul 46.0, HIF activator 1.1 and Yeast Mot1 SUMO -0.9.
`CCCCNS(=O)(=O)c1ccc(OC)cc1` gave SUMO Mot1 rescue 495.5*, AI-2 QS modul 11.3, HIF activator 0.2, ALR H2O2 inh -1.2 and Yeast Mot1 SUMO 0.3.
Screening CSc1ccccc1-n1nnnc1SCC(=O)Nc1ccccc1C returned SUMO Mot1 rescue 505.9*, AI-2 QS modul 15.9, HIF activator -0.2, ALR H2O2 inh -2.4 and Yeast Mot1 SUMO 0.2.
For O=C1CCCN1CCC1CCN(C2CC(=O)N(c3ccc(Cl)cc3)C2=O)CC1 (configuration not stated) the results were SUMO Mot1 rescue 503.3*, AI-2 QS modul 40.0, HIF activator -0.5, ALR H2O2 inh 32.4 and Yeast Mot1 SUMO -1.9.
`O=C(COC(=O)CNC(=O)c1ccc(Cl)cc1Cl)NNC(=O)c1ccccc1F` gave SUMO Mot1 rescue -2.6 and ALR H2O2 inh -4.7.
For CCOc1ccc(S(=O)(=O)N(C)CC(=O)NCCN2CCOCC2)cc1 the results were SUMO Mot1 rescue 2.2, AI-2 QS modul 10.2, HIF activator -2.3 and ALR H2O2 inh 1.5.
Screening C[C@H](CO)N1C[C@H](C)[C@@H](CN(C)S(=O)(=O)c2ccccc2)Oc2c(NC(=O)Nc3ccc4c(c3)OCO4)cccc2C1=O returned SUMO Mot1 rescue -5.1.
For Cc1ccccc1C(=O)NNC(=O)/C=C\C(=O)O the results were SUMO Mot1 rescue 792.5*, AI-2 QS modul -5.6, HIF activator -1.3, ALR H2O2 inh 6.5 and Yeast Mot1 SUMO 0.0.
Screening CN=C1SC(CC(=O)Nc2sc3c(c2C#N)CCCC3)C(=O)N1C (configuration not stated) returned SUMO Mot1 rescue 364.2*, AI-2 QS modul 30.1, HIF activator -0.2, ALR H2O2 inh 9.7 and Yeast Mot1 SUMO 0.2.
Screening Cc1cc(C)c[n+](-c2nc3ccccc3nc2[N-]S(=O)(=O)c2ccc(Br)s2)c1 returned SUMO Mot1 rescue 378.9*, AI-2 QS modul 33.6, HIF activator -0.3 and Yeast Mot1 SUMO -0.2.
CN(CC(=O)N1CCN(c2ccccc2)CC1)C1CCCc2ccccc21 (configuration not stated) was read as SUMO Mot1 rescue 15.2, AI-2 QS modul 12.1, HIF activator 0.0 and ALR H2O2 inh 31.7.
CC(C)N=C(NS(=O)(=O)NC(=O)c1ccccc1)c1ccccc1 was read as SUMO Mot1 rescue 456.2*, AI-2 QS modul 26.9, HIF activator -0.5, ALR H2O2 inh 2.9 and Yeast Mot1 SUMO -0.4.
For CCCCN(C)C(=O)c1cc2c(Cl)nc3ccccc3c2s1 the results were SUMO Mot1 rescue 433.1*, AI-2 QS modul 0.4, HIF activator -22.3, ALR H2O2 inh 50.6 and Yeast Mot1 SUMO -0.4.
`Cc1cc(C(=O)COC(=O)c2ccc(O)cc2)c(C)n1CC1CCCO1` (configuration not stated) gave SUMO Mot1 rescue 1.5, AI-2 QS modul 16.7, HIF activator 0.8 and ALR H2O2 inh -1.4.
For Cc1nn(CC(=O)Nc2ccc3c(c2)oc2ccccc23)c(=O)c2ccccc12 the results were SUMO Mot1 rescue 13.3, AI-2 QS modul -39.4, HIF activator 0.1 and ALR H2O2 inh -4.6.

Compound activity: PubChem BioAssay, Broad Institute
